# Compounds with a hit are over-represented: about 5.2% of the library has one in this group of screens.
# TrxR1 inh: inhibitors of rat thioredoxin reductase 1; O89049; recombinant rTrxR1, NADPH fluorescence consumption, selenite substrate; Potency, µM (highest dose often 114 µM), for the others: at the highest dose activity change, negative = inhibition, most hits filed as inhibitors; 390,000 compounds, 1% hits; AID 588453; note: potency is the fitted concentration of half-maximal effect; % is set by controls: 0 for no effect and ±100 for the full control effect; nearly all actives have a fitted effect of over 65% in size
#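 Rat TrxR1 (90 nM in the dispensed reagent) was pre-reduced with 400 uM NADPH for 5 min at room temperature, then incubated with compound for 15 min. After 400 uM selenite was added, NADPH fluorescence (Ex 340/Em 450 nm) was followed for 8 min.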
# PLK1 PBD inh: PLK1 (human) polo-box domain binding inhibition | Plk1 PBD binding of FITC phosphopeptide, fluorescence polarization | Potency, µM, for the others: max response, negative = inhibition, usual class: inhibitors | 360,000 compounds, 2.8% hits; note: potency is the fitted concentration of half-maximal effect; series mostly up to about 57 µM; % is set by controls: 0 for no effect and ±100 for the full control effect; nearly all actives have a fitted effect of over 65% in size
# Sfp inh: inhibitors of Bacillus subtilis Sfp phosphopantetheinyl transferase | 310,000 compounds, 3.5% hits | Biochemical Sfp PPTase activity, qHTS | Potency, µM, inactives show largest response in the series, negative = inhibition, usual class: inhibitors | Q9F4F7;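 note: the enzyme is Sfp with the accession as filed and its product quenches rhodamine fluorescence; potency is the fitted concentration of half-maximal effect; 0% = enzyme reaction without inhibitor and -100% = no enzyme wells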
#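 Sfp 15 nM + cpd, 15 min RT; start w/ rhodamine-CoA 5 uM, BHQ-2-YbbR 12.5 uM (final); 50 mM Hepes pH 7.6, 10 mM MgCl2, 0.01% NP-40, 0.01% BSA; read 525/598 nm at 0 and 30 min.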
# IDH1 R132H inh: blocks human mutant IDH1 R132H enzyme. O75874. Potency, µM (series often up to 76.6 µM), for inactives: top-dose activity change, negative = inhibition, most hits filed as inhibitors. 390,000 compounds, 0.093% hits. IDH1-R132H enzyme, NADPH consumption, diaphorase/resazurin fluorescence. AID 602179; note: potency is the fitted concentration of half-maximal effect; % is set by controls: 0 for no effect and ±100 for the full control effect; nearly all actives have a fitted effect of over 65% in size
# Target sequence (O75874 whole entry R132H, stated change not applied): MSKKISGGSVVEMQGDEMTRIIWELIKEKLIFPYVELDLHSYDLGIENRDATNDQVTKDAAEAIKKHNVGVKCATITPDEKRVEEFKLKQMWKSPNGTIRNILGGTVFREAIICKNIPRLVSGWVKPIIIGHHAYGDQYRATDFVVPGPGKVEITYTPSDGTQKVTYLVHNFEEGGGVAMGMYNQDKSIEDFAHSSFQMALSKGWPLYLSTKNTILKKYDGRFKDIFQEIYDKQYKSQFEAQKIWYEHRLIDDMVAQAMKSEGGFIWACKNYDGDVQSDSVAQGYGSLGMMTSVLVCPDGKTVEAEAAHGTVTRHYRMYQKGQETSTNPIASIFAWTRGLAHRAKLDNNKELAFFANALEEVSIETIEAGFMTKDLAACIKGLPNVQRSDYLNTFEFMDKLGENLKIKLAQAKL
#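 IDH1-R132H (0.5 ug/mL) preincubated 30 min with compound, then NADPH (0.016 mM) and alpha-KG (2 mM) added; 80 min at RT, pH 7.5. Remaining NADPH coupled via diaphorase/resazurin to fluorescence (540/590 nm); concentration-response curves normalized to no-enzyme control.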
# VDR inh: vitamin D3 receptor (human) inhibition | Potency, µM, without a hit: max response, negative = inhibition, most hits filed as inhibitors | 400,000 compounds, 0.93% hits | VDR-SRC2-3 peptide fluorescence polarization, 2 h | P11473; note: potency is the fitted concentration of half-maximal effect; % is set by controls: 0 for no effect and ±100 for the full control effect
#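 Measured by FP: displacement of SRC2-3 coactivator peptide from VDR by library compounds, following a two-hour ambient incubation.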
# TrxR1 substrate: rat thioredoxin reductase 1 substrate activity; 390,000 compounds, 0.01% hits; AID 588456; O89049; purified TrxR1 substrate turnover, NADPH consumption readout; Potency, µM (doses to about 114 µM), for inactives: at the top dose activity change, negative = substrate turnover; note: potency is the fitted concentration of half-maximal effect; % is set by controls: 0 for no effect and ±100 for the full control effect; nearly all actives have a fitted effect of over 50% in size
#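 Rat TrxR1, dispensed at 90 nM, was prereduced with 400 uM NADPH (final) for 5 min at ~22 deg C, then incubated with compound 15 min before 400 uM selenite. A first-read NADPH fluorescence drop versus no-compound background flagged substrates.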
# Resorufin autofl: counter-screen for mutant IDH1 inhibitors: fluorescence interference; Resorufin detection reagent fluorescence interference, cell-free; shares compounds with IDH1 R132H inh; inhibition of signal, % at 51.2 µM; 750 tested, under 10 active;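 note: 0% = wells with normal resorufin and full inhibition = wells lacking resorufin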
# WT IDH1 inh: inhibits human wild-type IDH1, mutant selectivity check. shares compounds with IDH1 R132H inh. WT IDH1 enzyme, NADPH diaphorase/resazurin fluorescence. Potency, µM (titrated, usually from 115 µM), for the others: top-dose activity change, negative = inhibition, hits mostly inhibitors. 750 compounds, 9% hits. AID 623995;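 note: potency is the fitted concentration of half-maximal effect; 0% = full WT IDH1 enzyme control and full inhibition = no enzyme wells; nearly all actives have a fitted effect of over 55% in size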
# Target sequence (O75874 whole entry, looked up): as the sequence (O75874 whole entry R132H, stated change not applied) above, with H132R counted along it
# mIDH1 confirm: confirmation of human mutant IDH1 inhibitors; shares compounds with IDH1 R132H inh; IDH1 R132H enzyme, NADPH diaphorase/resazurin fluorescence; Potency, µM (highest dose often 76.6 µM), without a hit: top-dose activity change, negative = inhibition, most hits filed as inhibitors; 750 compounds, 83% hits; AID 624002; note: potency is the fitted concentration of half-maximal effect; nearly all actives have a fitted effect of over 50% in size
# * hit, by the source's call; ? = inconclusive; nt = not tested or not shown; [ ] = another dose, or the depositor's remark. Calls come from the whole dose curve; as a rule, active = well fitted curve in the direction sought with a large enough effect; inconclusive = small, poorly fitted or top-dose-only effect, or another doubt; inactive = no such curve, though single readings can be large; an effect the other way counts as inactive or inconclusive.
SMILES,TrxR1 inh,PLK1 PBD inh,Sfp inh,IDH1 R132H inh,VDR inh,TrxR1 substrate,Resorufin autofl,WT IDH1 inh,mIDH1 confirm
COc1ccc(N(CC(=O)N2CCN(c3ccc(Cl)cc3)CC2)S(=O)(=O)c2c(C)n[nH]c2C)cc1,20%,-8%,2%,?,-7%,7%,-2,-7%,13µM*
CCOc1ccc(-c2cc3nc(C4CCN(C(=O)OC(C)(C)C)CC4)c(C(=O)O)cn3n2)cc1,1%,-18%,1%,16µM*,12%,21%,4,79µM*,14µM*
CCCc1noc2c1C(c1cc(Br)ccc1F)C(C#N)=C(N)N2 (stereo not drawn),0%[57.1 µM],-14%,10%,52µM*,-3%,2%,0,-1%,40µM*
CCc1nnc(NC(=O)c2ccc(S(=O)(=O)N(CC(C)C)CC(C)C)cc2)o1,-5%,-7%,15%,0%,-20%,-9%,nt,nt,nt
CCSc1sccc1C1C(C#N)=C(N)N(c2cccnc2)C2=C1C(=O)CC(C)(C)C2 (stereo not drawn),-15%,0%,-16%,58µM*,2%,-6%,-3,-6%,28µM*
Cc1cccc(N(C(=O)c2snc(C(N)=O)c2N)C(C(=O)NCc2ccccc2)c2ccncc2)c1 (stereo not drawn),-12%,-8%,15%,?,-11%,2%,-6,8%,35µM*
Cc1cc(C)c2c(=N)c3ccccc3n(CCCCCCCCn3c4ccccc4c(=N)c4c(C)cc(C)nc43)c2n1,-8%,-8%,nt,52µM*,25%,5%,-9,2%,28µM*
COc1cccc(C2c3c(-c4ccccc4O)n[nH]c3C(=O)N2Cc2ccco2)c1 (stereo not drawn),6%,6%,-7%,52µM*,-14%,1%,0,-5%,40µM*
O=C1/C(=C/c2cccc(F)c2)SC(=S)N1NS(=O)(=O)c1ccccc1,-12%,?,1%,-1%,?,-10%,nt,nt,nt
Cc1cccc(CN2C(=O)c3ccccc3Sc3ccc(C(=O)NCc4ccco4)cc32)c1,24%[57.1 µM],nt,nt,-14%,4%,1%[57.1 µM],nt,nt,nt
Cn1nnnc1SCCNCc1ccc(OCc2ccccc2Cl)cc1,-5%,nt,nt,20%,7%,-8%,nt,nt,nt
O=S(=O)(Nc1ccc(Cl)cc1NS(=O)(=O)c1ccccc1)c1ccccc1,9%[2.29 µM],?,nt,19%,-21%,5%[2.29 µM],nt,nt,nt
CCC(=O)N1CCc2cc(Br)cc(S(=O)(=O)CCC(=O)NCc3ccccc3)c21,13%,nt,nt,5%,-14%,-3%,nt,nt,nt
O=C(NC1CCCC1)C(c1ccc(F)cc1)N(C(=O)Cc1cccs1)c1ccc2c(c1)OCCO2 (stereo not drawn),3%[57.1 µM],0%,10%,10µM*,9%,8%[57.1 µM],6,-8%,6.3µM*
CCN(CC)CCCC(C)n1c(-c2ccccc2)nc2c(N(CCOC)CCOC)nc(C)nc21 (stereo not drawn),nt,nt,22%,nt,nt,nt,nt,nt,nt
N#Cc1cccc(NC(=O)CSc2sc3c(O)cc(=O)[nH]c3c2C#N)c1,21%[57.1 µM],-24%,?,-5%,-4%,-8%,nt,nt,nt
Cc1cc(NC(=O)CCC(=O)N(c2ccccc2C)C(C(=O)NC2CCCC2)c2ccccc2)no1 (stereo not drawn),5%,0%,15%,?,30%,-2%,2,10%,25µM*
CC(C)c1ccc(NC2CCCN(C(=O)c3ccc(N4CCOCC4)cc3)C2)cc1 (stereo not drawn),-9%,-5%,-3%,45µM*,-15%,-11%,-9,-4%,20µM*
O=C(c1ccc(F)cc1)N1CCN(Cc2ccccc2)CC1,12%[57.1 µM],-11%,6%,1%,-18%,3%[57.1 µM],nt,nt,nt
Cc1c(C(=O)Oc2ccc(-c3cnc4ccccc4n3)cc2)cccc1[N+](=O)[O-],5%,-11%,50µM*,?,?,-4%,4,31%,50µM*
Cc1ccc(Sc2ccc(NC(=O)CCl)cc2)cc1C,?,-4%,-14%,?,-29%,1%,-2,?,40µM*
CCOC(=O)c1cc(-c2cccs2)nc2c1c(C)nn2-c1ccccn1,28%[57.1 µM],-4%,?,15µM*,-14%,19%[57.1 µM],-2,1%,20µM*
CCOCCOC(=O)C1=C(C)N(C)C(=O)NC1c1ccccc1Cl (stereo not drawn),4%,3%,6%,2%,-7%,0%,nt,nt,nt
Cc1cc(F)ccc1-c1cc(C(=O)NCc2ccco2)[nH]n1,nt,-2%,nt,nt,nt,nt,nt,nt,nt
CC(C)C[C@H]1CN([C@@H](Cc2ccc(O)cc2)CN2CCC[C@@H]2CN2C(=O)C(=O)NC[C@@H]2Cc2ccccc2)C(=O)C(=O)N1CC1CCCCC1,10%,-22%,nt,45µM*,-9%,-5%,-4,-3%,14µM*
Cc1c(CNCc2ccc(Cl)cc2)c(C(=O)O)c(C)n1Cc1ccc(F)cc1,7%,nt,nt,-16%,-3%,3%,nt,nt,nt
Cc1ccc(S(=O)(=O)N(C)C[C@H]2OCCCC[C@@H](C)Oc3ccc(NC(=O)Cc4ccccc4)cc3C(=O)N([C@H](C)CO)C[C@@H]2C)cc1,nt,-5%,nt,12%,nt,nt,nt,nt,nt
CC(C)OC(=O)n1c(=S)oc2ccccc21,-8%,-8%,?,2%,-9%,10%[57.1 µM],nt,nt,nt
